Assays:
[1] = biological target: Tyrosine-protein kinase Fyn (Homo sapiens) (UniProt P06241); settings: at 1 µM
[2] = biological target: Tyrosine-protein kinase HCK (Homo sapiens) (UniProt P08631); settings: at 0.1 µM
[3] = biological target: Tyrosine-protein kinase HCK (Homo sapiens) (UniProt P08631); settings: at 1 µM
[4] = biological target: Insulin-like growth factor 1 receptor (Homo sapiens) (UniProt P08069); settings: at 0.1 µM
[5] = biological target: Insulin-like growth factor 1 receptor (Homo sapiens) (UniProt P08069); settings: at 1 µM
[6] = biological target: Insulin receptor (Homo sapiens) (UniProt P06213); settings: at 0.1 µM
[7] = biological target: Insulin receptor (Homo sapiens) (UniProt P06213); settings: at 1 µM
[8] = biological target: Insulin receptor-related protein (Homo sapiens) (UniProt P14616); settings: at 0.1 µM
[9] = biological target: Insulin receptor-related protein (Homo sapiens) (UniProt P14616); settings: at 1 µM
[10] = biological target: T1, Tyrosine-protein kinase ITK/TSK (Homo sapiens) (UniProt Q08881); settings: at 0.1 µM
T1 sequence (whole entry): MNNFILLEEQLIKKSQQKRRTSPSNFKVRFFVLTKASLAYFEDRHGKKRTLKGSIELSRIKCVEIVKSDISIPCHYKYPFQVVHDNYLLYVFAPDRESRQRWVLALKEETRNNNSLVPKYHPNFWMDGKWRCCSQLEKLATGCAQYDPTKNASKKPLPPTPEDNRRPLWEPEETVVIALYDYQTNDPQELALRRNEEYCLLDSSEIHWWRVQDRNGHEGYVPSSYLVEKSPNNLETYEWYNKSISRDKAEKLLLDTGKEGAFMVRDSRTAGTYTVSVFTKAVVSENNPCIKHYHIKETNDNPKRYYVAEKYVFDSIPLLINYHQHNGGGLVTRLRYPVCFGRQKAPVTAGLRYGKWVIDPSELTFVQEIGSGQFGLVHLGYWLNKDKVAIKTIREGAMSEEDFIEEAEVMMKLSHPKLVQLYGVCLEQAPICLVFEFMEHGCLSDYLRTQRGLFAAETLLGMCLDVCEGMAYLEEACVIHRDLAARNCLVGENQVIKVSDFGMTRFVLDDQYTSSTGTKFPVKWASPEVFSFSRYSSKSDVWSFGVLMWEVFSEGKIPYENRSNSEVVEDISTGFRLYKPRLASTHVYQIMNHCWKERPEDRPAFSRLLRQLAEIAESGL

[11] = biological target: T1, Tyrosine-protein kinase ITK/TSK (Homo sapiens); settings: at 1 µM
[12] = biological target: Tyrosine-protein kinase JAK1 (Homo sapiens) (UniProt P23458); settings: at 0.1 µM
[13] = biological target: Tyrosine-protein kinase JAK1 (Homo sapiens) (UniProt P23458); settings: at 1 µM
[14] = biological target: Tyrosine-protein kinase JAK2 (Homo sapiens) (UniProt O60674); settings: at 0.1 µM
[15] = biological target: Tyrosine-protein kinase JAK2 (Homo sapiens) (UniProt O60674); settings: at 1 µM
[16] = biological target: T2, Tyrosine-protein kinase JAK3 (Homo sapiens) (UniProt P52333); settings: at 0.1 µM
T2 sequence (whole entry): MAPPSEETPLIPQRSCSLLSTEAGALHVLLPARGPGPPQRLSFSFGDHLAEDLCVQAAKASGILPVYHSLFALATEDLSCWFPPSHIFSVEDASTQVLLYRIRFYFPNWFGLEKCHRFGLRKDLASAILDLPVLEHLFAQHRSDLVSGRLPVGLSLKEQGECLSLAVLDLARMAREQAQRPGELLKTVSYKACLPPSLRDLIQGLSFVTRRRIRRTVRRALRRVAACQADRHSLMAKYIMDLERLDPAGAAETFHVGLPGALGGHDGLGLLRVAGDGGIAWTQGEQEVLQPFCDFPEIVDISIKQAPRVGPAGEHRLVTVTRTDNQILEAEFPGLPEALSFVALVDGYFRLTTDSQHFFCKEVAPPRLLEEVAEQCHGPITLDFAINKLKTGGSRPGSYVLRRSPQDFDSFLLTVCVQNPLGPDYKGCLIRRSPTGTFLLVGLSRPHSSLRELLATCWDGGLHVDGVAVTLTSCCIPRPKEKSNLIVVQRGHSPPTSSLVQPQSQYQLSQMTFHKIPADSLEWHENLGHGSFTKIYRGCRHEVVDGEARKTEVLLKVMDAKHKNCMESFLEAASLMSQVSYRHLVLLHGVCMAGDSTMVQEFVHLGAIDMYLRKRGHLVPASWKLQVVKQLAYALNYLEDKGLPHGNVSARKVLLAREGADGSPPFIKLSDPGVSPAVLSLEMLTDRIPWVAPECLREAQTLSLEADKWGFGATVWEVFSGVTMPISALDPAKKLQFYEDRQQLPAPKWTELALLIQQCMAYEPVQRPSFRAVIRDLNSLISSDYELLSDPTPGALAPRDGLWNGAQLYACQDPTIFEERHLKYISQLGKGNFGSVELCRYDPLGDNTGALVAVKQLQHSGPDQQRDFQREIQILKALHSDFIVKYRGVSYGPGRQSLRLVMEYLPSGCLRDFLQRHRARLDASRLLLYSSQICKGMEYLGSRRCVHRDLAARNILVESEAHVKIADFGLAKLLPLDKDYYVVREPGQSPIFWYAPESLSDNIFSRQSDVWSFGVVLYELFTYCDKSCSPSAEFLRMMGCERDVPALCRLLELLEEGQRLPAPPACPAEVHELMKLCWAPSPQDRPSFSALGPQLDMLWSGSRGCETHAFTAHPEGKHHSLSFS

[17] = biological target: T2, Tyrosine-protein kinase JAK3 (Homo sapiens); settings: at 1 µM
[18] = biological target: Vascular endothelial growth factor receptor 2 (Homo sapiens) (UniProt P35968); settings: at 0.1 µM
[19] = biological target: Vascular endothelial growth factor receptor 2 (Homo sapiens) (UniProt P35968); settings: at 1 µM
[20] = biological target: Mast/stem cell growth factor receptor Kit (Homo sapiens) (UniProt P10721); settings: at 0.1 µM;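 further: values are mean inhibition of KIT, from the GSK PKIS dataset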
Mast/stem cell growth factor receptor Kit (Homo sapiens), sequence (P10721 whole entry): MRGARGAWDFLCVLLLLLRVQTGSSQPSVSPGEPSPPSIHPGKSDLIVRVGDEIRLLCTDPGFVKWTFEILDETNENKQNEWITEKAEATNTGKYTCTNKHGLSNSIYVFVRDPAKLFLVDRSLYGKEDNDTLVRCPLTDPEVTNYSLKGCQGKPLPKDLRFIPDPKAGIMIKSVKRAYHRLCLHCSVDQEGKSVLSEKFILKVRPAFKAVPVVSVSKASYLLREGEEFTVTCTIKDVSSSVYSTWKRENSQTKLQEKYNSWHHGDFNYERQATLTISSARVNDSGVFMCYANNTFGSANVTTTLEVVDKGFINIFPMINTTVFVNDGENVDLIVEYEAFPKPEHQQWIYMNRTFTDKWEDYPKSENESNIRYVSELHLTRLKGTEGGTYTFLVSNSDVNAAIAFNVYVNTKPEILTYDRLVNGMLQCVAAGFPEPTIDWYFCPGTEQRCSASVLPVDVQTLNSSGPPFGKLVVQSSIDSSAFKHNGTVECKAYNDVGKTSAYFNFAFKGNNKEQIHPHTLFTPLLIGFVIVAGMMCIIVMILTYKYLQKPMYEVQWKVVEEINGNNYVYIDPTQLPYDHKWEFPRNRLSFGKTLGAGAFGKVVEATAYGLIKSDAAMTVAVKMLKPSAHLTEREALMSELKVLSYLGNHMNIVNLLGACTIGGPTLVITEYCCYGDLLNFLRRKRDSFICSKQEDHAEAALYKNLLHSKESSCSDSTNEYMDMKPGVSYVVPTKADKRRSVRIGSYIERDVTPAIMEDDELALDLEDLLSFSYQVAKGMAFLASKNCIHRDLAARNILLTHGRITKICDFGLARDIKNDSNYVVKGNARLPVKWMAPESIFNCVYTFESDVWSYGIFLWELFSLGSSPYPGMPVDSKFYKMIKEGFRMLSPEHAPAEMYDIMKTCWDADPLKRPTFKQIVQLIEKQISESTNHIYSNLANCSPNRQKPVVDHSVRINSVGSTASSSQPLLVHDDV

Insulin receptor-related protein (Homo sapiens), sequence (P14616 27-742 limits assumed): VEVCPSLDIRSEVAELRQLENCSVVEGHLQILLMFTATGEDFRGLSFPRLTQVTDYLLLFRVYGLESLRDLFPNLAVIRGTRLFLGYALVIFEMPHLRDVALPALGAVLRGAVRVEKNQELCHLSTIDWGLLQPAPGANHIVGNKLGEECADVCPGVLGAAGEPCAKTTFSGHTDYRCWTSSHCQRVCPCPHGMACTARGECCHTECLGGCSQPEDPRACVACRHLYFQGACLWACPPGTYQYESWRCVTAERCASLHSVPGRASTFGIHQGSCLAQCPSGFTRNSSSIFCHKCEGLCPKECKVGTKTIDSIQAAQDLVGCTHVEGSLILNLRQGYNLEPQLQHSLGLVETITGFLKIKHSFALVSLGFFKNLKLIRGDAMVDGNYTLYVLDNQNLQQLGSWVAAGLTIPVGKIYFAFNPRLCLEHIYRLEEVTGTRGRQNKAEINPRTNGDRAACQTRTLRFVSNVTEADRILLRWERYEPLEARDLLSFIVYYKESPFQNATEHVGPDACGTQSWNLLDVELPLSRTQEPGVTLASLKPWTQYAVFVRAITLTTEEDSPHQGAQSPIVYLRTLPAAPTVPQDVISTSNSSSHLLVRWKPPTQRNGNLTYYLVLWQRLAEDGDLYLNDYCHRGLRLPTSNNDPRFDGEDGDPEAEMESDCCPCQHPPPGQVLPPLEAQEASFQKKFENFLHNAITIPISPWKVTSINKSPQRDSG
Insulin receptor-related protein (Homo sapiens), sequence (P14616 747-1297 limits assumed): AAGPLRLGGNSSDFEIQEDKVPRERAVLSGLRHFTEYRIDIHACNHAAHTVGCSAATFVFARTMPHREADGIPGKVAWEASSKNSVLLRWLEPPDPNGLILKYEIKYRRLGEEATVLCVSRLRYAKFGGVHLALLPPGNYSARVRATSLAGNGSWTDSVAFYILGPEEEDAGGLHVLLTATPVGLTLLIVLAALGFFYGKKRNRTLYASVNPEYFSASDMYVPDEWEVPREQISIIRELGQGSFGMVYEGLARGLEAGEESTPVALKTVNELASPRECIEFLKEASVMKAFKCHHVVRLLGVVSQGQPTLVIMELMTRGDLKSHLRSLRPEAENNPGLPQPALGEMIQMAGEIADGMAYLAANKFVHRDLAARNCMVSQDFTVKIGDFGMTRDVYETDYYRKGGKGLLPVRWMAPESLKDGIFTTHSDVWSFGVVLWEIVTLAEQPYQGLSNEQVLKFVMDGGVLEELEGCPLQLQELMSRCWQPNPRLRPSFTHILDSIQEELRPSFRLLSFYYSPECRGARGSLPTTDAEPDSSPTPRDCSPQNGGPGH
Tyrosine-protein kinase JAK1 (Homo sapiens), sequence (P23458 whole entry): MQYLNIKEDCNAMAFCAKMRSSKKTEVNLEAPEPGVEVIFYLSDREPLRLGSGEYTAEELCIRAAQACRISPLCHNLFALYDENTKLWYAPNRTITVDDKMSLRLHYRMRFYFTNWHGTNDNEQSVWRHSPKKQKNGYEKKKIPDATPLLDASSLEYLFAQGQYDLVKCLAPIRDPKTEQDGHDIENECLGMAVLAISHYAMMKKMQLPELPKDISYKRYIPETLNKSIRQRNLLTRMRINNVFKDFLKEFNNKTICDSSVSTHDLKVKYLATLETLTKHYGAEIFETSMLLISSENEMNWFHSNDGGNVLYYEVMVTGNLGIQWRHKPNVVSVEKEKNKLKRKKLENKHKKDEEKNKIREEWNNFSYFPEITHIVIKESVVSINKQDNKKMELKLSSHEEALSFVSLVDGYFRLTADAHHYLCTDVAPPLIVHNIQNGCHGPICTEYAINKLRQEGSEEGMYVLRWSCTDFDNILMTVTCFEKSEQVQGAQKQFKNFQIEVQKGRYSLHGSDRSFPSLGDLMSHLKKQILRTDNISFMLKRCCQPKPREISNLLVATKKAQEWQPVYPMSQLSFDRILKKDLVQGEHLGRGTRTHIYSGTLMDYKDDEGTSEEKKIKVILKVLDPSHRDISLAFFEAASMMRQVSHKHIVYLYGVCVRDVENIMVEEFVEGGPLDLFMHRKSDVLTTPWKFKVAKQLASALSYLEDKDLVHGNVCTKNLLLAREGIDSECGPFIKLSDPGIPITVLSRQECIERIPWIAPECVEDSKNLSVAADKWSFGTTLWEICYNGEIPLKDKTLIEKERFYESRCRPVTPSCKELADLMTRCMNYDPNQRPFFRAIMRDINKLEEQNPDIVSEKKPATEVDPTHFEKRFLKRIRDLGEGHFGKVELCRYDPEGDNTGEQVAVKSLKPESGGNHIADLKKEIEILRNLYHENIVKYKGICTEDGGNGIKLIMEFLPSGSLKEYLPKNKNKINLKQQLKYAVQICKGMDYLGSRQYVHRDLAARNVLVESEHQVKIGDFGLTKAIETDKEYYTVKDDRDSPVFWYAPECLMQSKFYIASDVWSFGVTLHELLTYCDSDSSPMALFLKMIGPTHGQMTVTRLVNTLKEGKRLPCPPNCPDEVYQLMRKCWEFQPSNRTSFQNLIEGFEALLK
Insulin-like growth factor 1 receptor (Homo sapiens), sequence (P08069 31-736 limits assumed): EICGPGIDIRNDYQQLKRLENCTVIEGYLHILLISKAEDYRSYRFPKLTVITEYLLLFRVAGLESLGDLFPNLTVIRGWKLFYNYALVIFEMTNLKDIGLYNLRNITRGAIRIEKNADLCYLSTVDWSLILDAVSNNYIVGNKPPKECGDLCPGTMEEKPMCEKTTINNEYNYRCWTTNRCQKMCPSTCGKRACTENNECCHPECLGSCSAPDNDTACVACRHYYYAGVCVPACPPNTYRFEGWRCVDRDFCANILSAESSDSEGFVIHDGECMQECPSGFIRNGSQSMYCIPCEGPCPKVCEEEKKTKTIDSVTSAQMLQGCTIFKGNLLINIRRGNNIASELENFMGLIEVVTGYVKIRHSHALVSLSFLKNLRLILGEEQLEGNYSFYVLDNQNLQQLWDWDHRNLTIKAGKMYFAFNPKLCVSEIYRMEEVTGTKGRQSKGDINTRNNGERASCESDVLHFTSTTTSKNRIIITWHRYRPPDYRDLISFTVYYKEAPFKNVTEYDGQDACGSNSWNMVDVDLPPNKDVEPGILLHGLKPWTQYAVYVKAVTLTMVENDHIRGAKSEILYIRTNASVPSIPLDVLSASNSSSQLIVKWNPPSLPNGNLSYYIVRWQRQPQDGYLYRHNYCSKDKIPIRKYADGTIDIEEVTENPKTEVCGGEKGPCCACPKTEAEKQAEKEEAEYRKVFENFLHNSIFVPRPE
Insulin-like growth factor 1 receptor (Homo sapiens), sequence (P08069 741-1367 limits assumed): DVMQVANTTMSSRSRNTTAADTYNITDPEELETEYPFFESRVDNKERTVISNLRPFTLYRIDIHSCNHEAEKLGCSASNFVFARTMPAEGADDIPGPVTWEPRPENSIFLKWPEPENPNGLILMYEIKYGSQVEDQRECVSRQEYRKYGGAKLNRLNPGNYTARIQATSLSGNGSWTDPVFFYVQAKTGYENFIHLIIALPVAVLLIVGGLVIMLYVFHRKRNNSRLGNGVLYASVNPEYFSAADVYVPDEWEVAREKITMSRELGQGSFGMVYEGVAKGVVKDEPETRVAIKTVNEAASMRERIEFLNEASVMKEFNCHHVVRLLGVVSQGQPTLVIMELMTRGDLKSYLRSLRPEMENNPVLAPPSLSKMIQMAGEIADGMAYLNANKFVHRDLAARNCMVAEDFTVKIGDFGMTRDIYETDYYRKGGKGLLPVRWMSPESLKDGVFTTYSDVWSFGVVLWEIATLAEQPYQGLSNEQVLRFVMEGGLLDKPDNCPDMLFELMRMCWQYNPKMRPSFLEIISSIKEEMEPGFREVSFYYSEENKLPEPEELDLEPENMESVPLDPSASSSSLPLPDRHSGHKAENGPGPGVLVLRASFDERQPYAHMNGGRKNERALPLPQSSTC

| Compound | inhibition [1] [%] | inhibition [2] [%] | inhibition [3] [%] | inhibition [4] [%] | inhibition [5] [%] | inhibition [6] [%] | inhibition [7] [%] | inhibition [8] [%] | inhibition [9] [%] | inhibition [10] [%] | inhibition [11] [%] | inhibition [12] [%] | inhibition [13] [%] | inhibition [14] [%] | inhibition [15] [%] | inhibition [16] [%] | inhibition [17] [%] | inhibition [18] [%] | inhibition [19] [%] | inhibition [20] [%] |
| --- | --- | --- | --- | --- | --- | --- | --- | --- | --- | --- | --- | --- | --- | --- | --- | --- | --- | --- | --- | --- |
| CCn1c(-c2nonc2N)nc2cncc(C(=O)N3CCNCC3)c21 | 2.87 | 6.76 | 9.25 | 8.86 | 9.25 | 10.5 | 9.41 | 4.06 | 6.22 | 2.63 | 2.09 | 4.28 | 4.72 | 4.03 | 2.86 | -0.41 | -0.7 | 3.99 | 9.13 | 7.95 |
| COc1cc2ncn(-c3cc(OCc4ccccc4C(F)(F)F)c(C(N)=O)s3)c2cc1OC | 9.2 | 8.32 | 29.2 | – | -2.72 | -1.5 | 2.13 | 4.32 | 3.34 | -3.84 | -0.36 | 1.72 | 2.62 | 1.67 | 1.84 | -6.46 | -2.61 | 21.7 | 68.9 | – |
| COc1ccc(COc2ccc(Cc3cnc(N)nc3N)cc2OC)cc1 | 1.28 | 3.28 | 3.12 | -2.27 | -0.91 | 0.54 | -1 | 0.04 | -0.57 | 1.47 | 2.31 | 3.77 | -0.05 | 1.99 | 4.19 | 2.12 | 3.61 | 6.02 | 9.65 | 1.04 |
| CNC(=O)c1cncc(/C=C/c2c(Cl)cccc2Cl)c1 | 15.1 | 11.6 | 44.9 | -8.06 | -3 | 3.59 | 2.79 | 2.44 | 2.34 | -1.98 | -1.73 | 2.61 | 2.48 | 1.58 | 2.6 | -4.61 | -3.71 | 6.02 | 13.1 | 5.81 |
| NC(=O)c1cccc(Nc2nccc(Nc3cccc4[nH]ncc34)n2)c1 | 96.1 | 64 | 84.6 | -0.89 | 15.5 | -2.6 | 16.8 | -0.86 | 0.93 | -0.33 | 1.1 | – | 19.6 | 6.75 | 57 | 0.54 | 25.2 | 16.1 | 63.1 | 48.5 |
| Cc1nnc(-c2ccc(C)c(-c3ccc(C(=O)Nc4cccc(C#N)c4)cc3)c2)o1 | 3.47 | 4.32 | 5.14 | 1.24 | 0.79 | 4.34 | 3.89 | -0.6 | 1.65 | 0.98 | 0.58 | 1.77 | 6.74 | -0.14 | -0.34 | -1.17 | 1.29 | 3.3 | 7.82 | 5.68 |
| NCc1ccc(-c2nc(-c3ccc(Cl)c(O)c3)c(-c3ccncc3)[nH]2)cc1 | 31.8 | 12.9 | 55.1 | -0.62 | -0.25 | 0.74 | 2.07 | -0.06 | -1.54 | 0.2 | 1.29 | -0.11 | 2.34 | 0.65 | 0.75 | 1.4 | 1.41 | 69.2 | 74.8 | 0.79 |
| CS(=O)(=O)Nc1ccc(N/C=C2\C(=O)Nc3ccccc32)cc1 | 4.85 | -0.18 | 14.1 | -1.54 | 5.77 | -0.48 | 8.57 | -3.26 | -1.01 | -0.24 | 3.61 | 0.26 | 5.33 | -0.93 | 1.03 | 0.43 | 8.16 | 6.66 | 46.7 | 17.6 |
| CCn1c(-c2nonc2N)nc2ccncc21 | -0.65 | 3.79 | 3.12 | -0.2 | 1.25 | 3.48 | 5.38 | -0.17 | -0.42 | 0.26 | 0.76 | 1.34 | 6.51 | 0.33 | 0.91 | -1.14 | 2.73 | 1.87 | 2.46 | -0.66 |
| CS(=O)(=O)CCNCc1ccc(-c2ccc3ncnc(Nc4ccc(OCc5cccc(F)c5)c(C(F)(F)F)c4)c3c2)o1 | 2.37 | 5.21 | 4.98 | 0.07 | 1.69 | 5.7 | 6.44 | 3.1 | 2.55 | 1.12 | 0.72 | 3.98 | 13.3 | 0.47 | 1.17 | -0.58 | -0.15 | 3.99 | 3.93 | 3.96 |
| CCc1cccc(NC(=O)Nc2ccc(Oc3ccc4nc(NC(=O)OC)[nH]c4c3)cc2)c1 | 4.72 | 4.76 | 7.28 | 5.04 | 2.45 | -2.61 | 0.47 | 2.05 | 3.39 | 0.3 | 1.87 | 1.39 | 1.27 | 1.07 | 4.62 | -1.05 | 1.13 | – | – | 87.5 |
| Cn1cc(C=C2C(=O)Nc3cccnc32)c2ccccc21 | 15.4 | 6.56 | 42.1 | 1.72 | 8.98 | 3.49 | 20.1 | 0.41 | 1.8 | 2.56 | 15.7 | 1.61 | -6.11 | 0.37 | 2.77 | -0.5 | 4.53 | 14.7 | 54.8 | 11.3 |
| [O-][S+]1CCN(Cc2ccc(-c3ccc4ncnc(Nc5ccc(OCc6ccccc6)c(F)c5)c4c3)o2)CC1 | 9.16 | 3.37 | 7.23 | 4.94 | 2.99 | 4.18 | 4.1 | 0.94 | 2.32 | 1.08 | 2.13 | 0.52 | 0.63 | 0.4 | 0.64 | 0.01 | -0.11 | 2.98 | 6.19 | 2.02 |
| CN(C)c1cc2c(Nc3ccc4nc(Cc5ccccc5)[nH]c4c3)ncnc2cn1 | 27.7 | 11.5 | 30.6 | 6.59 | 11.5 | 7.56 | 8.05 | 3.36 | 4.95 | 1.45 | 1.51 | 5.67 | 8.16 | 2.34 | 1.44 | -1.29 | -1.24 | 7.5 | 10.4 | 4.97 |
